# Reference: the supplement of paper PMC3342239
# Counter-ions that a name gives are not always drawn.
# Test system: Saccharomyces cerevisiae
# Experiment: fraction of cells in G1 phase (DNA content, flow cytometry); higher = more cells with unreplicated DNA (G1 delay)
# Details: temperature: 30 C; YPD; JTY2953 pdr5 snq2 (sensitized); drug added to: cultures diluted from stationary phase; 6-7 h
# In short: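 S. cerevisiae grown in YPD at 30°C was exposed to library drugs. In one setup, overnight sensitized JTY2953 cultures were diluted 1∶200, given a final 20 µg/ml and fixed after 6–7 h, while other runs dosed dividing JTY2953 with fixation 6 h later or BY4741 with fixation 4.33 h later. Cells were ethanol-fixed, stained with SYTOX Green and analysed by flow cytometry at 10,000 events. The G1 fraction is the area of the Dean-Jett-Fox G1 peak divided by the summed G1 and G2/M areas.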
row,Structure (SMILES),fraction of cells in G1 phase
1,C=C(c1ccc(C(=O)O)cc1)c1cc2c(cc1C)C(C)(C)CCC2(C)C [Bexarotene] (57.3905 µM),0.546
2,Nc1nc(=O)n([C@@H]2CS[C@H](CO)O2)cc1F [Emtricitabine] (80.8899 µM),0.481
3,O=C(c1ccc(F)cc1)C1CCN(CCn2c(=O)[nH]c3ccccc3c2=O)CC1 [Ketanserin tartrate] (50.5769 µM),0.475
4,COC(=O)C1=C(C)NC(C)=C(C(=O)OCCN2CCN(C(c3ccccc3)c3ccccc3)CC2)C1c1cccc([N+](=O)[O-])c1 (stereo not drawn) [Manidipine] (32.7484 µM),0.554
5,CCOC(=O)C1=C(C)NC(C)=C(C(=O)OC)C1c1cccc([N+](=O)[O-])c1 (stereo not drawn) [Nitrendipine] (55.4985 µM),0.472
6,COc1cc(Cc2cnc(N)nc2N)cc(OC)c1OC [Trimethoprim] (68.8884 µM),0.486
7,NCCC(O)(P(=O)(O)O)P(=O)(O)O [Pamidronic acid] (85.0806 µM),0.476
8,COc1cccc2c1C(=O)c1c(O)c3c(c(O)c1C2=O)C[C@@](O)(C(C)=O)C[C@@H]3O[C@H]1C[C@H](N)[C@H](O)[C@H](C)O1 [Daunorubicin HCl] (37.9123 µM),0.596
9,CCCc1nn(C)c2c(=O)[nH]c(-c3cc(S(=O)(=O)N4CCN(C)CC4)ccc3OCC)nc12 [Sildenafil] (42.142 µM),0.503
10,COc1ccc(CC2c3cc(OC)c(OC)cc3CC[N+]2(C)CCC(=O)OCCCCCOC(=O)CC[N+]2(C)CCc3cc(OC)c(OC)cc3C2Cc2ccc(OC)c(OC)c2)cc1OC (stereo not drawn) [Atracurium besylate] (21.5246 µM),0.474
11,COc1cc2nc(N3CCN(C(=O)C4CCCO4)CC3)nc(N)c2cc1OC (stereo not drawn) [Terazosin HCl] (51.6206 µM),0.504
12,COc1ccccc1N1CCN(CC(O)COc2cccc3ccccc23)CC1 (stereo not drawn) [Naftopidil 2HCl] (50.9551 µM),0.564
13,CC(=O)Nc1ccc(CC(=O)O)cc1 [Actarit] (103.52 µM),0.521
14,O=C(O[C@@H]1C[C@@H]2C[C@H]3C[C@H](C1)N2CC3=O)c1c[nH]c2ccccc12 [Dolasetron] (61.6555 µM),0.494
15,CC(=O)OCC(=O)NCCCOc1cccc(CN2CCCCC2)c1 [Roxatidine acetate HCl] (57.3977 µM),0.461
16,Cc1ccc(C(=O)c2cc(O)c(O)c([N+](=O)[O-])c2)cc1 [Tolcapone] (73.1937 µM),0.522
17,O=C(O)COCCN1CCN(C(c2ccccc2)c2ccc(Cl)cc2)CC1 (stereo not drawn) [Cetirizine 2HCl] (43.3088 µM),0.492
18,CC(C)[C@H](N)C(=O)OCCOCn1cnc2c(=O)nc(N)[nH]c21 [Valaciclovir] (61.6633 µM),0.465
19,CO[C@@H]1[C@@H](OC(N)=O)[C@@H](O)[C@H](Oc2ccc3c(O)c(NC(=O)c4ccc(O)c(CC=C(C)C)c4)c(=O)oc3c2C)OC1(C)C [Novobiocin Na] (32.6456 µM),0.513
20,CO[C@@H]1[C@H](OC(=O)/C=C/C=C/C=C/C=C/C(=O)O)CC[C@]2(CO2)[C@H]1[C@@]1(C)O[C@@H]1CC=C(C)C [Fumagillin] (43.6151 µM),0.518
21,N=C(N)NC(=N)N1CCOCC1 [Moroxydine HCl] (96.3092 µM),0.496
22,Cc1ccc(S(=O)(=O)NC(=O)NN2CCCCCC2)cc1 [Tolazamide] (64.2249 µM),0.516
23,CC(C)C(=O)Nc1ccc([N+](=O)[O-])c(C(F)(F)F)c1 [Flutamide] (72.4068 µM),0.526
24,O=C(O)c1cc(-c2ccc(F)cc2F)ccc1O [Diflunisal] (79.9349 µM),0.512
25,COc1cc2nc(N3CCN(C(=O)C4COc5ccccc5O4)CC3)nc(N)c2cc1OC (stereo not drawn) [Doxazosin mesylate] (44.2981 µM),0.442
26,CC(C(=O)O)c1cccc(C(=O)c2ccccc2)c1 (stereo not drawn) [Ketoprofen+D153] (78.6509 µM),0.495
27,CCN1CCN(C(=O)N[C@@H](C(=O)N[C@@H]2C(=O)N3C(C(=O)O)=C(CSc4nnnn4C)CS[C@H]23)c2ccc(O)cc2)C(=O)C1=O [Cefoperazone acid] (30.9752 µM),0.487
28,CN(C)CCCN1c2ccccc2CCc2ccccc21 [Imipramine HCl] (71.3225 µM),0.524
